PubChem BioAssay
Potency and affinity values are given separately. Results filed as inconclusive are left out. Active and inactive are the calls of the source. Unless noted, how the calls were made is not given here.

Key:
[1] = RMG-1 ovarian cancer cell viability loss – cherry-pick, dose response (AID 687029;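 active means signal drop whose fitted half-maximal concentration is at most twice the top valid dose, in every test run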;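 further: cells exposed to compound for 96 hours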)
[2] = IOSE-T80 viability loss, PAX8-independent line – cell-based, cherry-pick, selectivity assay for PAX8 inhibitor project, dose response (AID 687032;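 active means fitted half-maximal concentration for viability loss no higher than twice the top valid dose, in every repeat run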;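 further: cells exposed to compound for 96 h before reading; 0% = neutral control wells and -100% = 2 µM mitoxantrone kill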)
[3] = general cell-killing toxicity readout – plate reader, dry powder samples, cytotoxicity control for PAX8 inhibitor project, dose response (AID 743021)
[4] = IGROV1 cell killing – plate reader, dry powder samples, PAX8 inhibitor project, dose response (AID 743043);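 further: more negative means fewer viable cells or more cytotoxicity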
[5] = OVCAR-3 cell viability loss – plate reader, dry powder samples, PAX8 inhibitor project, dose response (AID 743044); settings: max activity: at 35 µM, active compounds read low unless noted
[6] = toxicity toward immortalized ovarian surface epithelium – cell-based, plate reader, dry powder samples, cytotoxicity control for PAX8 inhibitor project, dose response (AID 743045);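 further: 0% = neutral control median and -100% = positive control median; more negative values mean more cell killing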
[7] = A2780 cell killing – plate reader, dry powder samples, cytotoxicity control, dose response (AID 743046);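 further: 0% = neutral control wells and -100% = cytotoxic reference compound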
[8] = OVCAR8 cell viability loss – plate reader, dry powder samples, PAX8 project, dose response (AID 743197)
[9] = A549 cell cytotoxicity, dose response, cytotoxicity control, plate reader, cherry-pick, antagonist series (AID 743412);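 further: 0% = neutral control wells and -100% = positive control wells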
[10] = toxicity toward HepG2 liver cells – cell-based, plate reader, cherry-pick, antagonist series, cytotoxicity control, dose response (AID 743416);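 further: 0% = neutral control wells and -100% = positive control wells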

Measured: max activity

CCCN(C)C[C@H]1OCCCC[C@@H](C)Oc2ccc(NC(=O)Nc3ccc(C(F)(F)F)cc3)cc2C(=O)N([C@H](C)CO)C[C@H]1C
inactive: [1] | [2] | [3] | [4] | [5] 9.68% [at 1 µM, active compounds read low] | [6] | [7] | [8]

COc1ccc(NC(=O)N(C)C[C@H]2OCCCC[C@@H](C)Oc3ccc(NC(=O)Nc4ccc(C(F)(F)F)cc4)cc3C(=O)N([C@@H](C)CO)C[C@@H]2C)cc1
inactive: [1] | [2] | [3] | [4] | [6] | [7]

O=C(Nc1ccc(C(F)(F)F)cc1)Nc1ccc2c(c1)[C@H]1C[C@@H](CC(=O)N3CCc4ccccc4C3)O[C@H](CO)[C@H]1O2
inactive: [1] | [2] | [3] | [4] | [6] | [7]

C[C@@H]1CCCCO[C@H](CN(C)C(=O)Nc2ccc(F)cc2)[C@@H](C)CN([C@@H](C)CO)C(=O)c2cc(NS(=O)(=O)c3ccc(Cl)cc3)ccc2O1
inactive: [1] | [2] | [3] | [4] | [6] | [7]

C[C@H](CO)N1C[C@H](C)[C@H](CN(C)Cc2ccc(C(F)(F)F)cc2)OCCCC[C@H](C)Oc2ccc(NC(=O)CCC(F)(F)F)cc2C1=O
inactive: [1] | [2] | [3] | [4] | [6] | [7]

C[C@H]1CN([C@@H](C)CO)C(=O)c2c(c3ccccc3n2C)-c2ccccc2CO[C@@H]1CN(C)S(=O)(=O)c1cccc(F)c1
inactive: [1] | [2] | [3] | [4] | [5] -21.9% | [6] | [7]

C[C@H]1CCCCO[C@H](CN(C)C(=O)Nc2ccc(C(F)(F)F)cc2)[C@@H](C)CN([C@@H](C)CO)C(=O)c2cc(NS(=O)(=O)c3ccc(F)cc3)ccc2O1
inactive: [1] | [2] | [3] | [4] | [5] 19.1% [at 4.2 µM, active compounds read low] | [6] | [7]

O=C(C[C@H]1C[C@@H]2c3cc(NS(=O)(=O)c4ccc(F)cc4)ccc3O[C@@H]2[C@@H](CO)O1)NCc1ccc(Oc2ccccc2)cc1
inactive: [1] | [2] | [3] | [4] | [5] 26.4% | [6] | [7] | [8]

C[C@@H]1CN([C@H](C)CO)C(=O)c2cc(NC(=O)CCC(F)(F)F)ccc2O[C@@H](C)CCCCO[C@@H]1CN(C)Cc1ccc(C(F)(F)F)cc1
inactive: [1] | [2] | [3] | [4] | [6]

CS(=O)(=O)Nc1ccc2c(c1)[C@@H]1C[C@H](CC(=O)NCc3ccc(Oc4ccccc4)cc3)O[C@@H](CO)[C@@H]1O2
not listed: [5] | [9] | [10]
inactive: all other assays above

C[C@H]1CN([C@@H](C)CO)S(=O)(=O)c2ccc(C#CC3CCCC3)cc2O[C@@H]1CN(C)Cc1cccnc1
inactive: [1] | [2] | [3] | [4] | [6] | [7]

C[C@@H]1CCCCO[C@@H](CN(C)C(=O)Nc2ccc(C(F)(F)F)cc2)[C@H](C)CN([C@@H](C)CO)C(=O)c2cc(NC(=O)Nc3ccc(C(F)(F)F)cc3)ccc2O1
inactive: [1] | [2] | [3] | [4] | [5] -30.2% | [6] | [7] | [8]

COc1ccc(S(=O)(=O)Nc2ccc3c(c2)C(=O)N([C@H](C)CO)C[C@@H](C)[C@@H](CN(C)Cc2ccc(C(F)(F)F)cc2)OCCCC[C@H](C)O3)cc1
not listed: [5] | [9] | [10]
inactive: all other assays above

C[C@@H]1CCCCO[C@H](CN(C)C(=O)Nc2ccc(C(F)(F)F)cc2)[C@@H](C)CN([C@@H](C)CO)C(=O)c2cc(NS(=O)(=O)c3ccccc3)ccc2O1
inactive: [1] | [2] | [3] | [4] | [5] 27.6% [at 0.26 µM, active compounds read low] | [6] | [7] | [8]

C[C@@H]1CCCCO[C@H](CN(C)Cc2ccc3c(c2)OCO3)[C@@H](C)CN([C@@H](C)CO)C(=O)c2cc(NC(=O)Nc3ccc(C(F)(F)F)cc3)ccc2O1
inactive: [1] | [2] | [3] | [4] | [5] -12% | [6] | [7]

Cc1noc(C)c1S(=O)(=O)Nc1ccc2c(c1)C(=O)N([C@@H](C)CO)C[C@H](C)[C@@H](CN(C)C(=O)Nc1ccc(C(F)(F)F)cc1)OCCCC[C@H](C)O2
inactive: [1] | [2] | [3] | [4] | [6] | [7]

O=C1/C(=C/c2cccc(Br)c2)SC(=S)N1CCC(=O)N(CCO)c1ccccc1
not listed: [8] | [9] | [10]
inactive: all other assays above

COc1ccc(S(=O)(=O)Nc2ccc3c(c2)CC(=O)N([C@H](C)CO)C[C@H](C)[C@@H](CN(C)Cc2ccc(C(F)(F)F)cc2)O3)cc1
inactive: [1] | [2] | [3] | [4] | [5] -8.3% [at 8 µM, active compounds read low] | [6] | [7]

COc1ccc(CCN2C(=O)CSC2=S)cc1OC
inactive: [1] | [2] | [3] | [4] | [5] | [7]

C[C@H]1CCCCO[C@@H](CN(C)Cc2ccc(Cl)c(Cl)c2)[C@@H](C)CN([C@@H](C)CO)C(=O)c2cc(NC(=O)Nc3ccc(C(F)(F)F)cc3)ccc2O1
inactive: [1] | [2] | [3] | [4] | [6]

C[C@@H]1CN([C@@H](C)CO)C(=O)Cc2cc(NC(=O)NC3CCCCC3)ccc2O[C@H]1CN(C)Cc1ccc(-c2ccccc2)cc1
inactive: [1] | [2] | [3] | [4] | [6]

C[C@@H]1CCCCO[C@H](CN(C)CC2CCCCC2)[C@H](C)CN([C@@H](C)CO)C(=O)c2cc(NS(=O)(=O)c3ccc(Cl)cc3)ccc2O1
inactive: [1] | [2] | [3] | [4] | [5] 13.1% [at 0.5 µM, active compounds read low] | [6] | [7] | [8]

CC1(C)CC(=O)c2sc(NC(=O)CCS(=O)(=O)c3ccccc3)nc2C1
inactive: [1] | [2] | [3] | [4] | [5] | [7]

C[C@H]1CCCCO[C@@H](CN(C)Cc2ccc(C(F)(F)F)cc2)[C@@H](C)CN([C@@H](C)CO)C(=O)c2cc(NC(=O)Nc3ccc(F)cc3)ccc2O1
inactive: [1] | [2] | [3] | [4] | [6] | [7]

O=C(Nc1ccccc1)N1CCCCN2[C@H](C1)[C@@H](c1ccc(C#Cc3ccccc3)cc1)[C@@H]2CO
inactive: [1] | [2] | [3] | [4] | [6] | [7]

C[C@H]1CN([C@@H](C)CO)C(=O)Cc2cc(NC(=O)Nc3ccc4c(c3)OCO4)ccc2O[C@@H]1CN(C)Cc1ccc(-c2ccccc2)cc1
inactive: [1] | [2] | [3] | [4] | [5] -22.8% [at 16 µM, active compounds read low] | [6] | [7] | [8]

C[C@@H]1CCCCO[C@H](CN(C)Cc2ccc(Cl)c(Cl)c2)[C@H](C)CN([C@@H](C)CO)C(=O)c2cc(NC(=O)Nc3ccc(C(F)(F)F)cc3)ccc2O1
inactive: [1] | [2] | [3] | [4] | [6] | [7]

C[C@@H]1CCCCO[C@H](CN(C)Cc2ccc(Cl)c(Cl)c2)[C@@H](C)CN([C@@H](C)CO)C(=O)c2cc(NC(=O)Nc3ccc(C(F)(F)F)cc3)ccc2O1
inactive: [1] | [2] | [3] | [4] | [6] | [7]

Cc1ccccc1OCC(=O)Nc1cccc(C(=O)O)c1
not listed: [8]
inactive: all other assays above

C[C@H](CO)N1C[C@H](C)[C@@H](CN(C)C(=O)Nc2cccc3ccccc23)OCCCC[C@H](C)Oc2ccc(NC(=O)c3ccncc3)cc2C1=O
inactive: [1] | [2] | [3] | [4] | [5] -25.1% | [6] | [7] | [8]

C[C@@H]1CCCCO[C@H](CN(C)S(=O)(=O)c2ccc(Cl)cc2)[C@H](C)CN([C@@H](C)CO)C(=O)c2cc(NS(=O)(=O)c3ccc(F)cc3)ccc2O1
inactive: [1] | [2] | [3] | [4] | [5] -23.5% [at 8 µM, active compounds read low] | [6] | [7] | [8]

C[C@@H]1CN([C@H](C)CO)C(=O)c2cc(NC(=O)Nc3ccc(C(F)(F)F)cc3)ccc2O[C@@H](C)CCCCO[C@H]1CN(C)S(=O)(=O)c1ccc(F)cc1
inactive: [1] | [2] | [3] | [4] | [5] -20.5% [at 8 µM, active compounds read low] | [6] | [7] | [8]

COc1ccc(S(=O)(=O)N(C)C[C@H]2Oc3cc(C#CC4CCCC4)ccc3S(=O)(=O)N([C@@H](C)CO)C[C@@H]2C)cc1
inactive: [1] | [2] | [3] | [6]
